According to PubChem BioAssay (NCI):
“And” between values parts separate entries of the source, which are not always exact repeats. Equal values may be shown once. Compounds without any hit were thinned out: in the full panel of roughly 83,000, 20% have a hit.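 Cells were grown in 96-well plates and exposed to the test compound at a single concentration for 48 hours; results are reported as percent growth, with values below 10 considered active.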 The source made the active and inactive calls.

Legend:
Experiment in all cases: NCI-60 one-dose screen, 48 h (100 = growth as untreated, 0 = no growth, -100 = all killed)
Settings in all cases: 10 µM unless noted
HCT-15 colon = system: HCT-15 colon
HT29 colon = system: HT29 colon
SNB-75 CNS = system: SNB-75 CNS
SNB-19 CNS = system: SNB-19 CNS
U251 CNS = system: U251 CNS
PC-3 prostate = system: PC-3 prostate
SK-MEL-5 melanoma = system: SK-MEL-5 melanoma
UACC-62 melanoma = system: UACC-62 melanoma
LOX IMVI melanoma = system: LOX IMVI melanoma
SK-MEL-28 melanoma = system: SK-MEL-28 melanoma
SK-MEL-2 melanoma = system: SK-MEL-2 melanoma
EKVX NSCLC = system: EKVX NSCLC
SN12C renal = system: SN12C renal
UO-31 renal = system: UO-31 renal
TK-10 renal = system: TK-10 renal
ACHN renal = system: ACHN renal
CAKI-1 renal = system: CAKI-1 renal
A498 renal = system: A498 renal
HL-60(TB) leukemia = system: HL-60(TB) leukemia
CCRF-CEM leukemia = system: CCRF-CEM leukemia

Row | Structure (SMILES) | growth (HCT-15 colon) | growth (HT29 colon) | growth (SNB-75 CNS) | growth (SNB-19 CNS) | growth (U251 CNS) | growth (PC-3 prostate) | growth (SK-MEL-5 melanoma) | growth (UACC-62 melanoma) | growth (LOX IMVI melanoma) | growth (SK-MEL-28 melanoma) | growth (SK-MEL-2 melanoma) | growth (EKVX NSCLC) | growth (SN12C renal) | growth (UO-31 renal) | growth (TK-10 renal) | growth (ACHN renal) | growth (CAKI-1 renal) | growth (A498 renal) | growth (HL-60(TB) leukemia) | growth (CCRF-CEM leukemia)
1 | CCCC1CCCCC12C(=O)NC(=O)NC2=O (stereo not given) | 94.3% (inactive) and 106% (inactive) | 97.2% (inactive) and 94.3% (inactive) | 100% (inactive) and 87.2% (inactive) | 96.2% (inactive) and 110% (inactive) | 97.8% (inactive) and 102% (inactive) | 104% (inactive) and 101% (inactive) | 95.5% (inactive) and 103% (inactive) | 98.2% (inactive) and 109% (inactive) | 97% (inactive) and 97.1% (inactive) | 103% (inactive) and 114% (inactive) | 105% (inactive) and 99.8% (inactive) | 85.6% (inactive) | 101% (inactive) and 106% (inactive) | 84.3% (inactive) and 87.9% (inactive) | 92.9% (inactive) and 107% (inactive) | 104% (inactive) and 106% (inactive) | 94.8% (inactive) and 99.6% (inactive) | 70.3% (inactive) and 102% (inactive) | 121% (inactive) and 94.2% (inactive) | 109% (inactive) and 101% (inactive)
2 | Oc1ccc(O)c(Cl)c1 | 96.4% (inactive) and 110% (inactive) | 103% (inactive) and 107% (inactive) | 72.2% (inactive) and 85.8% (inactive) | 111% (inactive) | 94.6% (inactive) and 101% (inactive) | 84.3% (inactive) and 94.2% (inactive) | 91.3% (inactive) and 95.2% (inactive) | 93.9% (inactive) and 101% (inactive) | 94.4% (inactive) and 93.9% (inactive) | 115% (inactive) and 122% (inactive) | 102% (inactive) | 112% (inactive) | 89.7% (inactive) and 99.6% (inactive) | 56.6% (inactive) and 75.2% (inactive) | 124% (inactive) and 110% (inactive) | 95.9% (inactive) and 101% (inactive) | 93.4% (inactive) and 101% (inactive) | 109% (inactive) and 98.6% (inactive) | 12.3% (inactive) and 94.8% (inactive) | 15.5% (inactive) and 64.5% (inactive)
3 | Cc1c(C)c(N)c(C)c(C)c1N | 34.8% (inactive) | 25.7% (inactive) | 110% (inactive) | 82.1% (inactive) | 78.1% (inactive) | 73.6% (inactive) | 93% (inactive) | 66.3% (inactive) | 51.9% (inactive) | 106% (inactive) | 15% (inactive) | 108% (inactive) | 72.6% (inactive) | 60.6% (inactive) | 90.8% (inactive) | -8.61% (active) | 46.6% (inactive) | 102% (inactive) | 103% (inactive) | 91.8% (inactive)
4 | C[C@]12CCC(=O)C[C@@H]1CC[C@@H]1[C@@H]2CC[C@]2(C)[C@@H](OC(=O)N(CCCl)N=O)CC[C@@H]12 | 27.9% (inactive) | 31.6% (inactive) | 39.4% (inactive) | 31% (inactive) | 16.1% (inactive) | 36.3% (inactive) | 22.8% (inactive) | 13.5% (inactive) | 22.6% (inactive) | 63.1% (inactive) | 17.7% (inactive) | 69.9% (inactive) | 24% (inactive) | 25.4% (inactive) | 32.9% (inactive) | 9.18% (active) | 5.32% (active) | 43.5% (inactive) | -10.5% (active) | 14.7% (inactive)
5 | NC1CN2CCC1CC2 (stereo not given) | 99.3% (inactive) | 99.8% (inactive) | 73.9% (inactive) | 101% (inactive) | 103% (inactive) | 90.7% (inactive) | 110% (inactive) | 90.4% (inactive) | 97.2% (inactive) | 100% (inactive) | 100% (inactive) | 96.5% (inactive) | 108% (inactive) | 80.3% (inactive) | 98.2% (inactive) | 93% (inactive) | 86.7% (inactive) | 97.8% (inactive) | 84.9% (inactive) | 93% (inactive)
6 | O=P(O)(Nc1ccccc1)Nc1ccccc1 | 119% (inactive) | 94.3% (inactive) | 81.9% (inactive) | 95.3% (inactive) | 99.3% (inactive) | 91.5% (inactive) | 94.4% (inactive) | 91.8% (inactive) | 92.7% (inactive) | 148% (inactive) | 134% (inactive) | 80.6% (inactive) | 99.9% (inactive) | 81.7% (inactive) | 106% (inactive) | 95.9% (inactive) | 77.2% (inactive) | 89.3% (inactive) | 74% (inactive) | 99.3% (inactive)
7 | C=C1C(=O)OC2CC3(C)OC3C3OC3C3=CC(OC3=O)C12 (stereo not given) | 46.4% (inactive) and 36% (inactive) | 98.2% (inactive) and 79.6% (inactive) | 87.7% (inactive) and 90.1% (inactive) | 104% (inactive) and 103% (inactive) | 103% (inactive) and 104% (inactive) | 106% (inactive) and 92.2% (inactive) | 109% (inactive) and 95% (inactive) | 99.3% (inactive) and 82.7% (inactive) | 93.1% (inactive) and 92% (inactive) | 52.6% (inactive) and 73.8% (inactive) | 100% (inactive) | 111% (inactive) | 100% (inactive) and 97.4% (inactive) | 44.3% (inactive) and 44.2% (inactive) | 16.7% (inactive) and -22.5% (active) | -5.94% (active) and -29% (active) | 4.76% (active) and 6.96% (active) | 113% (inactive) and 106% (inactive) | -17.4% (active) and 3.33% (active) | -42.4% (active) and -54.4% (active)
8 | CC[C@H](C)[C@H](NC(=O)c1ncccn1)C(=O)N(C)[C@H](C[C@@H](OC(C)=O)c1nc(C(=O)N[C@@H](Cc2ccccc2)C[C@H](C)C(=O)OC)cs1)C(C)C | 10.3% (inactive) | -2.02% (active) | -3.1% (active) | 44.1% (inactive) | 16.7% (inactive) | 27.7% (inactive) | 21.5% (inactive) | 46.9% (inactive) | 21.4% (inactive) | 50.3% (inactive) | 43.9% (inactive) | 58.5% (inactive) | 45.7% (inactive) | 50.5% (inactive) | 41% (inactive) | 50.8% (inactive) | 61% (inactive) | 28.1% (inactive) | -42.8% (active) | 10.4% (inactive)
9 | N#CCC(=O)c1ccccc1 | 99.8% (inactive) | 110% (inactive) | 84.3% (inactive) | 111% (inactive) | 101% (inactive) | 95.2% (inactive) | 104% (inactive) | 107% (inactive) | 103% (inactive) | 114% (inactive) | 114% (inactive) | 99% (inactive) | 109% (inactive) | 79% (inactive) | 119% (inactive) | 106% (inactive) | 101% (inactive) | 117% (inactive) | 98.4% (inactive) | 110% (inactive)
10 | C=CC1CN2CCC1CC2C(O)c1ccnc2ccccc12 (stereo not given) | 116% (inactive) | 115% (inactive) | 124% (inactive) | 124% (inactive) | 115% (inactive) | 55.8% (inactive) | 104% (inactive) | 113% (inactive) | 117% (inactive) | 133% (inactive) | -4.22% (active) | 145% (inactive) | 109% (inactive) | 67% (inactive) | 142% (inactive) | 109% (inactive) | 144% (inactive) | 125% (inactive) | 225% (inactive) | 304% (inactive)
11 | O=c1[nH]c(=O)n(Cl)c(=O)n1Cl | 111% (inactive) and 108% (inactive) | 106% (inactive) and 112% (inactive) | 124% (inactive) and 105% (inactive) | 106% (inactive) and 98.2% (inactive) | 98.5% (inactive) and 113% (inactive) | 98.8% (inactive) and 98% (inactive) | 103% (inactive) and 93.7% (inactive) | 98.7% (inactive) and 101% (inactive) | 109% (inactive) and 105% (inactive) | 117% (inactive) and 122% (inactive) | 114% (inactive) and 96.7% (inactive) | 107% (inactive) and 101% (inactive) | 94.2% (inactive) and 108% (inactive) | 84.3% (inactive) and 86.7% (inactive) | 115% (inactive) and 117% (inactive) | 109% (inactive) and 107% (inactive) | 101% (inactive) and 108% (inactive) | 106% (inactive) and 127% (inactive) | 110% (inactive) and 115% (inactive) | 101% (inactive) and 104% (inactive)
12 | CC[C@H](C)[C@H](NC(=O)[C@H]1CCCCN1C)C(=O)N(C)[C@H](C[C@@H](OC(C)=O)c1nc(C(=O)N[C@@H](Cc2ccccc2)C[C@H](C)C(=O)O)cs1)C(C)C | 9.59% (active) | -18.7% (active) | 31.4% (inactive) | 36.7% (inactive) | 15% (inactive) | 26.1% (inactive) | -71.7% (active) | 52.8% (inactive) | 9.84% (active) | 50.6% (inactive) | 2.53% (active) | 38.4% (inactive) | 47.5% (inactive) | 38.2% (inactive) | 22.8% (inactive) | 14.3% (inactive) | 35.9% (inactive) | -2.03% (active) | -29.8% (active) | 7.95% (active)
